Experiment [1] addresses Bile acid receptor (Homo sapiens) (UniProt Q96RI1). The experiment can be described thus: ATG_IR1_CIS: Attagene CIS-FACTORIAL HepG2 Assay for human Nuclear Receptor Subfamily 1 Group H Member 4 (NR1H4), IR1 submotif (AID 2282946). The following applies: IR1 reporter transcription, actives raise or lower the signal. In a few lines: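 Fluorescence of capillary-separated, HpaI-digested RT-PCR reporter products gave IR1-element mRNA induction in HepG2 cells 24 h after dosing. Endogenous transcription factors drove the cis-regulated reporters; activity was fitted bidirectionally against DMSO.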

A short description of experiment [2]: ATG_GRE_CIS: Attagene CIS-FACTORIAL HepG2 Assay for human Glucocorticoid Response Elements (GRE) (AID 2282947). Particulars: HepG2 GRE cis-reporter, Attagene multiplex mRNA; actives raise or lower the signal. The gist of the method: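 Read-out: fluorescent reporter-transcript fragments separated by capillary electrophoresis after RT-PCR. Transiently transfected HepG2 cells carrying cis-element-driven reporter units were dosed for 24 h; gain or loss of signal fitted against DMSO control.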

A short description of experiment [3]: ATG_ISRE_CIS: Attagene CIS-FACTORIAL HepG2 Assay for human Interferon Regulatory Factor 1 (IRF1) binding to an Interferon-Stimulated Response Element (ISRE) (AID 2282948). Particulars: HepG2 ISRE cis-reporter (Attagene), mRNA transcription readout; actives raise or lower the signal. The gist of the method:
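Endogenous transcription factor activity read as reporter transcript abundance via RT-PCR and capillary electrophoresis. HepG2 cells transiently transfected, 24 h chemical exposure. Gain or loss fitted against DMSO baseline.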

The nature of experiment [4]: ATG_M_32_CIS: Attagene CIS-FACTORIAL HepG2 Assay for M32 Transcription Factor (Internal Marker) (AID 2282949).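 Note: background control marker of the multiplexed CIS panel rather than a real target.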 The following applies: HepG2 Attagene cis-factorial M32 reporter, mRNA; actives raise or lower the signal. In a few lines: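 Using DMSO as baseline, bidirectional curve fits were applied to reporter mRNA signals. These came from transiently transfected HepG2 cells exposed for 24 h, with RNA analysed by RT-PCR, FAM primer extension, HpaI digestion and CE.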

Experiment [5] in a line: ATG_M_06_CIS: Attagene CIS-FACTORIAL HepG2 Assay for M06 Transcription Factor (Internal Marker) (AID 2282950). The following applies: HepG2 Attagene CIS-FACTORIAL M06 internal marker reporter; actives raise or lower the signal. In a few lines:
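One of many multiplexed endpoints: HepG2 reporter mRNA after 24 h dosing, detected by RT-PCR and capillary electrophoresis fluorescence; gain or loss of signal analysed against DMSO.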

Experiment [6] concerns the target Hypoxia-inducible factor 1-alpha (Homo sapiens) (UniProt Q16665). The experiment can be described thus: ATG_HIF1a_CIS: Attagene CIS-FACTORIAL HepG2 Assay for human Hypoxia Inducible Factor 1 (HIF1A) (AID 2282951). Particulars: HepG2 Attagene cis-factorial HIF1a reporter transcription; actives raise or lower the signal. The gist of the method:
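In this multiplexed cell assay, HepG2 cells bearing transfected cis reporters are dosed for 24 h and reporter mRNA is read by RT-PCR plus capillary electrophoresis; signal increases and decreases are both scored against DMSO.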

In experiment [7] the target is Hepatocyte nuclear factor 6 (Homo sapiens) (UniProt Q9UBC0). The experiment can be described thus: ATG_HNF6_CIS: Attagene CIS-FACTORIAL HepG2 Assay for human Hepatocyte Nuclear Factor 6 (HNF6) (AID 2282952). The following applies: HepG2 Attagene cis-factorial HNF6 reporter transcription; actives raise or lower the signal. In a few lines:
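Activity values derive from bidirectional fitting against DMSO of reporter mRNA levels, measured by capillary electrophoresis of labelled RT-PCR products from HepG2 cells exposed 24 h.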

Experiment [8] deals with Heat shock factor protein 1 (Homo sapiens) (UniProt Q00613). As to the kind of experiment: ATG_HSE_CIS: Attagene CIS-FACTORIAL HepG2 Assay for human Heat Shock Transcription Factor 1 (HSE) (AID 2282953). The following applies: HepG2 HSE cis-reporter, Attagene RNA transcription; actives raise or lower the signal. The gist of the method: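 Using HepG2 with transfected cis-driven reporter constructs, compound effects on endogenous factor activity are scored as reporter mRNA change at 24 h. Detection: RT-PCR, HpaI digestion, capillary electrophoresis; bidirectional fitting to DMSO.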

Experiment [9] can be described thus: ATG_MRE_CIS: Attagene CIS-FACTORIAL HepG2 Assay for human Metal Responsive Element (MRE) (AID 2282954). Particulars: HepG2 MRE cis-reporter transcription, Attagene multiplex; actives raise or lower the signal. In a few lines: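 RT-PCR/capillary electrophoresis readout of reporter mRNA, 24 h post-dosing, in HepG2 cells transfected with multiplexed cis-regulated reporter constructs. Gain or loss of signal fitted bidirectionally against DMSO baseline.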

A short description of experiment [10]: ATG_PBREM_CIS: Attagene CIS-FACTORIAL HepG2 Assay for human Phenobarbital-responsive Enhancer Module (PBREM) (AID 2282955). Particulars: HepG2 PBREM cis-reporter, Attagene multiplexed transcription; actives raise or lower the signal. The gist of the method:
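After a 24 h incubation with test chemical, transfected HepG2 cells yield total RNA; reporter-specific RT-PCR products are fluorescently labelled, HpaI-digested and resolved by capillary electrophoresis against ROX size standards.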

Experiment [11] is described as follows: ATG_PXRE_CIS: Attagene CIS-FACTORIAL HepG2 Assay for human Pregnane X Receptor Element (PXRE) (AID 2282957). The following applies: HepG2 Attagene CIS-FACTORIAL PXRE reporter, mRNA; actives raise or lower the signal. The gist of the method: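 Fluorescent capillary electrophoresis of amplified reporter cDNA gave the signal, collected 24 h after dosing HepG2 cells that held transfected cis-element reporter constructs.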

Experiment [12] can be described thus: ATG_PPRE_CIS: Attagene CIS-FACTORIAL HepG2 Assay for human Peroxisome Proliferator-activated Response Element (PPRE) (AID 2282958). The following applies: HepG2 PPRE cis-element reporter, Attagene transcription factor profiling; actives raise or lower the signal. In a few lines:
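Multiplexed reporter transcription units under cis-regulatory promoters were transfected into HepG2 cells to capture endogenous factor activity. A 24 h incubation preceded RNA isolation and fluorescent RT-PCR fragment analysis.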

Experiment [13] is described as follows: ATG_RORE_CIS: Attagene CIS-FACTORIAL HepG2 Assay for human RAR-related Orphan Receptor Element (RORE) (AID 2282959). The following applies: HepG2 Attagene cis-factorial RORE reporter, mRNA; actives raise or lower the signal. In a few lines:
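Fluorescence intensity of reporter-specific cDNA fragments, separated by capillary electrophoresis, gives the signal. Source: HepG2 liver cells transiently transfected with cis-element reporters and exposed 24 h; DMSO-normalized bidirectional fit.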

Experiment [14] can be described thus: ATG_Sox_CIS: Attagene CIS-FACTORIAL HepG2 Assay for human SRY-box transcription factor (SOX) (AID 2282960). The following applies: HepG2 Attagene cis-factorial SOX reporter, mRNA; actives raise or lower the signal. In a few lines:
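After 24 h of chemical treatment, transfected HepG2 reporter cells are lysed for total RNA. Transcript levels come from RT-PCR with labelled primer extension and capillary electrophoresis, analysed bidirectionally versus DMSO.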

Experiment [15] deals with Transcription factor Sp1 (Homo sapiens) (UniProt P08047). The experiment can be described thus: ATG_Sp1_CIS: Attagene CIS-FACTORIAL HepG2 Assay for human Specificity Protein 1 (Sp1) (AID 2282961). The following applies: HepG2 Sp1 cis-reporter transcription, actives raise or lower the signal. The gist of the method: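 Sp1-driven reporter mRNA, read as capillary electrophoresis fluorescence after RT-PCR, in transiently transfected HepG2 cells dosed for 24 h; signal change in either direction relative to DMSO.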

Experiment [16] in a line: ATG_SREBP_CIS: Attagene CIS-FACTORIAL HepG2 Assay for human Sterol Regulatory Element Binding (SREBP) (AID 2282962). The following applies: HepG2 Attagene cis-factorial SREBP reporter, mRNA; actives raise or lower the signal. The gist of the method:
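Endogenous SREBP activity read as cis-element-driven reporter transcript in transiently transfected HepG2, 24 h post-dosing; quantified via RT-PCR plus capillary electrophoresis of fluorescent fragments. Gain or loss of signal fitted relative to DMSO baseline.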

Experiment [17] addresses Signal transducer and activator of transcription 3 (Homo sapiens) (UniProt P40763). The experiment can be described thus: ATG_STAT3_CIS: Attagene CIS-FACTORIAL HepG2 Assay for human Signal Transducer and Activator of Transcription 3 (STAT3) (AID 2282963). Particulars: HepG2, Attagene cis-factorial STAT3 reporter transcription; actives raise or lower the signal. The gist of the method: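 Readout: fluorescent reporter mRNA fragments resolved by capillary electrophoresis. Setup: HepG2 transfected with MRTUs reporting endogenous transcription-factor activity, dosed 24 h. Gain or loss of signal fitted bidirectionally against DMSO control.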

Experiment [18] is described as follows: ATG_TA_CIS: Attagene CIS-FACTORIAL HepG2 Assay for human TA Basal Promoter (AID 2282964). Particulars: HepG2 Attagene CIS-factorial TA basal promoter reporter; actives raise or lower the signal. In a few lines: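 Transient MRTU transfection of HepG2 preceded 24 h compound exposure. Reporter mRNA levels were then read by RT-PCR with capillary electrophoresis, and this background-control endpoint was fitted bidirectionally to DMSO.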

Experiment [19] is described as follows: ATG_TCF_b_cat_CIS: Attagene CIS-FACTORIAL HepG2 Assay for human T-Cell-Factor with beta-catenin (TCF/b-cat) (AID 2282965). Particulars: HepG2 TCF/beta-catenin cis-reporter transcription, actives raise or lower the signal. The gist of the method: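 Cells of the HepG2 line carry transiently transfected reporter units whose promoters respond to endogenous factors. Twenty-four hours post-dosing, reporter mRNA induction is measured by fluorescent RT-PCR and capillary electrophoresis, with DMSO as baseline.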

Experiment [20] addresses Paired box protein Pax-6 (Homo sapiens) (UniProt P26367). The experiment can be described thus: ATG_Pax6_CIS: Attagene CIS-FACTORIAL HepG2 Assay for human Paired Box 6 (PAX6) (AID 2282956). The following applies: HepG2 CIS-FACTORIAL PAX6 reporter transcription, RNA readout; actives raise or lower the signal. The gist of the method: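 Read-out is reporter transcript level, measured by RT-PCR with fluorescent primer extension and capillary electrophoresis after 24 h dosing of transfected HepG2 cells. Activity in either direction fitted relative to DMSO control.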

Active and inactive are the calls of the source. Rule for the calls: active = hit-call score of the fitted dose curve at least 0.9, where 1 is the maximum; inactive = score below 0.9.

Chain of Hepatocyte nuclear factor 6 (Homo sapiens) (Q9UBC0 whole entry, looked up): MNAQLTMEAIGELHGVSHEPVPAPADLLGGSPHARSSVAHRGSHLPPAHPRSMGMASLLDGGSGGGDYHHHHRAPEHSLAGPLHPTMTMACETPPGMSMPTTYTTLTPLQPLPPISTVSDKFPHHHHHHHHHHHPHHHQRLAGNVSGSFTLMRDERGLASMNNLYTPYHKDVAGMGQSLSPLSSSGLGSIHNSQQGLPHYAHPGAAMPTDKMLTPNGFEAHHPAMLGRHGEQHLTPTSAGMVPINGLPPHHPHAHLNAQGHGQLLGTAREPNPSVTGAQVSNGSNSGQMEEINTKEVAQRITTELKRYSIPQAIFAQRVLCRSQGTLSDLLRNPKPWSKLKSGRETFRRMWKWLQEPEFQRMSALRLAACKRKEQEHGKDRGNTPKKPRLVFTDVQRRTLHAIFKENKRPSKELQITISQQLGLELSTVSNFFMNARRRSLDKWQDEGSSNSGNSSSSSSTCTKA
Chain of Signal transducer and activator of transcription 3 (Homo sapiens) (P40763 whole entry, looked up, the tested form may be a part): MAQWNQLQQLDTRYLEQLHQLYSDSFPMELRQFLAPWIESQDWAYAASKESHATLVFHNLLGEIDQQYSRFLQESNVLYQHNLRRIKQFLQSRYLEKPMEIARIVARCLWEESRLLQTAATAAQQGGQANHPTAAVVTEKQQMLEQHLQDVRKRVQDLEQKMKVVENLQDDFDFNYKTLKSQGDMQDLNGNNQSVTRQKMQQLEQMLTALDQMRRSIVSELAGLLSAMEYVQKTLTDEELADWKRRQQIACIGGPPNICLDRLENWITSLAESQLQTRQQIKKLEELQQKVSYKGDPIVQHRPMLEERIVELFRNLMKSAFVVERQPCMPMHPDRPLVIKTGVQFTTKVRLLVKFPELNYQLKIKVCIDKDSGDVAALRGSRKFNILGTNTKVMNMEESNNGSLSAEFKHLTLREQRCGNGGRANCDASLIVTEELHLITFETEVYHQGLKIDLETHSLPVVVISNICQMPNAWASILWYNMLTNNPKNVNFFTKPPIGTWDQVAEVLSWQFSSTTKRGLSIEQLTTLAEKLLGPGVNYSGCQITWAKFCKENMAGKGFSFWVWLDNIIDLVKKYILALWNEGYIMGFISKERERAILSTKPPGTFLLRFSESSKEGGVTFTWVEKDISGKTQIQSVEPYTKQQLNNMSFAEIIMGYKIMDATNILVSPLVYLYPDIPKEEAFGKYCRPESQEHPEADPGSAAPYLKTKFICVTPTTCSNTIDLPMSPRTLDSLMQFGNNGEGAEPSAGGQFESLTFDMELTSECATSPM
Chain of Hypoxia-inducible factor 1-alpha (Homo sapiens) (Q16665 whole entry, looked up): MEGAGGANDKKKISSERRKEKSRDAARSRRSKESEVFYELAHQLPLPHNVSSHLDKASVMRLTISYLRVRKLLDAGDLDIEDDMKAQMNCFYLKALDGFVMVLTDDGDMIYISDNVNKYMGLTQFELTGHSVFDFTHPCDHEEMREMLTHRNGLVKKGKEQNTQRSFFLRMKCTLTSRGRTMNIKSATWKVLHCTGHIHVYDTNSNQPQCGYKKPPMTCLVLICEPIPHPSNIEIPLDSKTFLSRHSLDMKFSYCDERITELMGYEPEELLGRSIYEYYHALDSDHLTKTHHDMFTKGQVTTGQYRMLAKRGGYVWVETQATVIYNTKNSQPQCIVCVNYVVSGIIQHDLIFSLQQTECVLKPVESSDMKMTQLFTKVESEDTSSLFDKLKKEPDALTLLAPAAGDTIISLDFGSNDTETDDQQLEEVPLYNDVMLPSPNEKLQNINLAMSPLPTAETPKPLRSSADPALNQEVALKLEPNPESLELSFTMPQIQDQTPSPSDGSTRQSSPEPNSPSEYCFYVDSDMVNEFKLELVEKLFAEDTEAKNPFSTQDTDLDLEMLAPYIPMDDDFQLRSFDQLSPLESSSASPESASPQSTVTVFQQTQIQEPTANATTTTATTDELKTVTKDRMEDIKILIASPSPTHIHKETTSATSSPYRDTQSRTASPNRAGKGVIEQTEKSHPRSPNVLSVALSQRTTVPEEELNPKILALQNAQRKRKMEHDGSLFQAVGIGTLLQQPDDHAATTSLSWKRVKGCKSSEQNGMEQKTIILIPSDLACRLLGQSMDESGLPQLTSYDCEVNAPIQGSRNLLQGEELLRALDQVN
Chain of Bile acid receptor (Homo sapiens) (Q96RI1 whole entry, looked up): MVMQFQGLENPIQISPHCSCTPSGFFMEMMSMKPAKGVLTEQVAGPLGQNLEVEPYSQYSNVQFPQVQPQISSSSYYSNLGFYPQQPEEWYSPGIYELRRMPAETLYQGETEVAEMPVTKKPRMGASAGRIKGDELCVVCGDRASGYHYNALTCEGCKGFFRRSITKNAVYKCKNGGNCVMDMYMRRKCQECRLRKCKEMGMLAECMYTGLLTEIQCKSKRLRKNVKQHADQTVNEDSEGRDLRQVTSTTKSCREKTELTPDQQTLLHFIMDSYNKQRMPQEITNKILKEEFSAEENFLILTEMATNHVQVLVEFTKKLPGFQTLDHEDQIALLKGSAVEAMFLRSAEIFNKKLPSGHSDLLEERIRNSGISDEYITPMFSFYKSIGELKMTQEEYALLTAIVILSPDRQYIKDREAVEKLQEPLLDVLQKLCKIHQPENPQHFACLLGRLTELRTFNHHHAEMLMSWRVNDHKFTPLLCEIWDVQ
Chain of Transcription factor Sp1 (Homo sapiens) (P08047 whole entry, looked up): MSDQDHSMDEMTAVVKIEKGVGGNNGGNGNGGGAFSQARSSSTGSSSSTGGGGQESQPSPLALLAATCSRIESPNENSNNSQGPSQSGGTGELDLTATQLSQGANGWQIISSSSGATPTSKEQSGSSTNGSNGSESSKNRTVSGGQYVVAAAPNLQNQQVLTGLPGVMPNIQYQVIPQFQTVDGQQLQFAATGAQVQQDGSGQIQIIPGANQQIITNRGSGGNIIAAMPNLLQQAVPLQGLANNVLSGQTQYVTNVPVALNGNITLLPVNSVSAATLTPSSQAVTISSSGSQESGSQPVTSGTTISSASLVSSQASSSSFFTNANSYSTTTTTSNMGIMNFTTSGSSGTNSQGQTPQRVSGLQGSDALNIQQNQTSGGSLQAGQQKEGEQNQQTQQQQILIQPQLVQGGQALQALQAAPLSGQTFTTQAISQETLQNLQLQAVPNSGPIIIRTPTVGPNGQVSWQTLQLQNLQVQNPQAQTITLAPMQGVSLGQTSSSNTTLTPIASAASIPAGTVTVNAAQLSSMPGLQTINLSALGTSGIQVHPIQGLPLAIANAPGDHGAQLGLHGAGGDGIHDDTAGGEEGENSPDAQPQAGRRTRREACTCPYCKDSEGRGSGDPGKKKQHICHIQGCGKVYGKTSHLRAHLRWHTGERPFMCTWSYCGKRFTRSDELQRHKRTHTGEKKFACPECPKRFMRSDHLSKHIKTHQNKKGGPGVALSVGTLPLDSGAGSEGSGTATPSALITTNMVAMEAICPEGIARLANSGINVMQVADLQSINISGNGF
Chain of Heat shock factor protein 1 (Homo sapiens) (Q00613 whole entry, looked up): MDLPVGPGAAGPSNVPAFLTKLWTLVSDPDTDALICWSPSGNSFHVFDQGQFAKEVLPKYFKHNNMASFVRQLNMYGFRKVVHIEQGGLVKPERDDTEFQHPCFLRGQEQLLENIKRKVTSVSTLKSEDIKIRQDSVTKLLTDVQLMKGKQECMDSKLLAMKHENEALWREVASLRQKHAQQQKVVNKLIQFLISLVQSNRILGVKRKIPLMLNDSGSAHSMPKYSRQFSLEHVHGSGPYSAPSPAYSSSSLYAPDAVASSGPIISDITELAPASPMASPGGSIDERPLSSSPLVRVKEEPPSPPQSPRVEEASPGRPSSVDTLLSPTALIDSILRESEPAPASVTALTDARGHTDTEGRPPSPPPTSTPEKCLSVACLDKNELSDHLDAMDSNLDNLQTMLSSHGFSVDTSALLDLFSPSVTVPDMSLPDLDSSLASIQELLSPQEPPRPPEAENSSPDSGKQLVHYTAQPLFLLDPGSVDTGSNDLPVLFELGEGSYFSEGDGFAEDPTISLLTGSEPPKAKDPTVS
Chain of Paired box protein Pax-6 (Homo sapiens) (P26367 whole entry, looked up): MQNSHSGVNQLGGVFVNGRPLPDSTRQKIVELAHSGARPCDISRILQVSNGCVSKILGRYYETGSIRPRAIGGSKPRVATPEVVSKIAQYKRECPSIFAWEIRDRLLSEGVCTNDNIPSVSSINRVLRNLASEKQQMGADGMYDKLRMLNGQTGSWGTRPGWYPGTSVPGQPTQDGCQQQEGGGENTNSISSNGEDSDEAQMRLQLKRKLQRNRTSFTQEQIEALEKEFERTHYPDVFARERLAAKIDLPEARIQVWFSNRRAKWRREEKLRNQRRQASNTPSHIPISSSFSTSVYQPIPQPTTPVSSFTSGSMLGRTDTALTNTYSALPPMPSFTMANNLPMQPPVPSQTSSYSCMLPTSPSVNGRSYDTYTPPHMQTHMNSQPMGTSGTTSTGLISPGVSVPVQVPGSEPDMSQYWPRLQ

One may read the AC50 as the concentration giving half of the maximal activity seen. `COC(C)(C)CC(C)=O`: the compound was classed as inactive in experiment [1], in experiment [2], in experiment [3], in [4], in [5] and in [6]. For the same compound, the outcome in experiment [7], in [8], in [9], in experiment [10], in experiment [12] and in experiment [13] was inactive. Also, the outcome in [14], in [15], in experiment [16], in [17], in experiment [18] and in experiment [19] was inactive. Also, the AC50 in experiment [11] was 34.4 µM (active).
Consider `O=C(CC(=O)c1ccccc1)c1ccccc1`, for which the call in experiment [1], in experiment [2], in experiment [4], in experiment [5], in experiment [17] and in experiment [18] was inactive. Also, in [19], the call was inactive. The AC50 in [3] was 95.9 µM (active); in experiment [6] it was 33.5 µM (active); in experiment [7], 145 µM (active); in experiment [8], 145 µM (active); in experiment [9] it was 136 µM (active); in experiment [20] it was 100 µM (active). Also, the AC50 was 25.3 µM (active) in experiment [11]; 3.67 µM (active) in [12]; 26.7 µM (active) in experiment [13]; 100 µM (active) in experiment [14]; 94.3 µM (active) in experiment [15]; 67.7 µM (active) in experiment [16].
Consider `NCc1ccco1`, for which the call in [1], in [2], in experiment [3], in experiment [4], in experiment [5] and in experiment [6] was inactive. Further, the outcome in experiment [7], in [8], in experiment [9], in [10], in experiment [11] and in experiment [12] was inactive. Also, the call in [13], in [14], in experiment [16], in experiment [17], in [18] and in experiment [19] was inactive.
As to `CCCC(C)=O`, the compound was classed as inactive in experiment [1], in [2], in [3], in experiment [4], in experiment [5] and in experiment [6]. The compound was called inactive in experiment [7], in [8], in experiment [9], in experiment [10], in [20] and in [11]. The compound was classed as inactive in experiment [12], in experiment [13], in experiment [14], in [15], in [16] and in [17]. Moreover, the compound was classed as inactive in experiment [18] and in experiment [19].
As for `CCCCOCC`, the compound was called inactive in experiment [1], in experiment [2], in experiment [3], in [4], in experiment [5] and in [6]. Also, the compound was classed as inactive in experiment [7], in experiment [8], in experiment [9], in experiment [10], in experiment [20] and in [11]. The compound was classed as inactive in experiment [12], in [13], in experiment [15], in [16], in experiment [17] and in [18]. Also, the result in experiment [19] was inactive.
For the compound `CC=Cc1ccc(OC)c(OC)c1`, the compound was classed as inactive in experiment [1], in [2], in experiment [3], in experiment [4], in experiment [5] and in experiment [6]. Moreover, the call in experiment [7], in experiment [8], in experiment [9], in experiment [20], in experiment [12] and in experiment [13] was inactive. The call in experiment [14], in [16], in experiment [17], in experiment [18] and in experiment [19] was inactive. In addition, the half-maximal activity concentration (AC50) in experiment [11] was 19.5 µM (active).
For `CCCOCCO`, the compound was classed as inactive in experiment [1], in experiment [2], in experiment [3], in experiment [4], in experiment [5] and in experiment [6]. In addition, the compound was called inactive in experiment [7], in experiment [8], in experiment [9], in experiment [10], in experiment [20] and in experiment [11]. In addition, the compound was classed as inactive in experiment [14], in experiment [15], in experiment [16], in [17], in experiment [18] and in [19].

These data come from PubChem BioAssay (EPA / NIEHS).
